Assay results taken from PubChem BioAssay (NCI).
About 79,000 compounds went through this panel and 15% of them were active in at least one assay; those are over-represented in the sample as a whole. Calls of active or inactive are those of the source. Cut-off read from the data, not from the text of the source: active = growth inhibition above about 70%; inactive = the rest.

Experiments:
[1] = NCI Yeast Anticancer Drug Screen. Data for the rad50 strain (AID 155);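 note: 0% = growth of vehicle-only cultures of the same strain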; details: S. cerevisiae rad50 strain growth inhibition; at 50.0 µM; stronger effect = higher value
In short: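 Vehicle-treated cultures provide the reference for the growth inhibition reported for compound-exposed, repair-deficient yeast.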

[2] = NCI Yeast Anticancer Drug Screen. Data for the mec2-1 strain (AID 157); details: S. cerevisiae mec2-1 strain, at 50.0 µM, stronger effect = higher value
In short: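 Mutant yeast (mec2-1) grown with compound; growth inhibition relative to vehicle control reported.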

[3] = NCI Yeast Anticancer Drug Screen. Data for the sgs1 mgt1 strain (AID 161);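 note: 0% = growth of cultures given vehicle only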; details: S. cerevisiae sgs1 mgt1 strain, at 50.0 µM, stronger effect = higher value
In short: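 This yeast growth screen uses a strain with defined DNA-repair lesions; compound-treated growth is compared with vehicle-treated growth.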

[4] = NCI Yeast Anticancer Drug Screen. Data for the cln2 rad14 strain (AID 165);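 note: 0% = growth equal to vehicle treated cultures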; details: S. cerevisiae cln2 rad14 strain, at 50.0 µM, stronger effect = higher value
In short: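 Readout is yeast growth inhibition versus vehicle-treated controls, using a strain with cln2 and rad14 alterations exposed to compound.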

[5] = NCI Yeast Anticancer Drug Screen. Data for the bub3 strain (AID 167); details: S. cerevisiae bub3 mutant strain, at 50.0 µM, stronger effect = higher value
In short: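 Mutant yeast screening strain plus compound; vehicle-treated cultures serve as the 0% inhibition reference.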

[6] = NCI Yeast Anticancer Drug Screen. Data for the mlh1 rad18 strain (AID 175); details: S. cerevisiae mlh1 rad18 strain growth inhibition; at 50.0 µM; stronger effect = higher value
In short: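 Genetically defined yeast (DNA repair-deficient) exposed to compounds; growth inhibition determined relative to vehicle.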

Measured: growth inhibition

O=C1CCC(O)=C1O
inactive: [1] -7.75% | [2] -11.4% | [3] 2.3% | [4] 26.5% | [5] -2.35% | [6] -0.25%

C=C(C)C(=O)OCCOCC(CC)CCCC (configuration not stated)
inactive: [1] 11.2% | [2] -8.8% | [3] -5% | [4] -0.3% | [5] -3.35% | [6] -1.8%

Cc1ccc(-n2nc(C)cc2C)nn1
inactive: [1] -3.55% | [2] 11.2% | [3] -9.75% | [4] -25.7% | [5] 26.6% | [6] -13.8%

CCN(CC)CCN(C(=Nc1ccccc1)N1CCCCC1)c1ccccc1
inactive: [1] 6.8% | [2] -35.2% | [3] -11.5% | [4] 19% | [5] 28.1% | [6] 19.4%

O=C1c2c(nc3ccccc3c2-c2ccccc2)CN1Nc1ccccc1
inactive: [1] -12% | [2] -24.9% | [3] -9.45% | [4] 5.65% | [5] -37.7% | [6] -19.4%

O=C1C(Cc2ccccc2)C(=O)N2c3ccccc3C=CC2N1c1ccccc1 (configuration not stated)
inactive: [1] 13.2% | [2] 13.7% | [3] 4.6% | [4] 0.55% | [5] -10% | [6] 8.45%

CC1=CC(C)(C)N=C2SC(=O)c3nc4ccccc4c(=O)n3N12
inactive: [1] 10.7% | [2] 2.35% | [3] 13.8% | [4] -11.3% | [5] 15.1% | [6] 16.6%

CC(CNC(=O)C12CC3CC(CC(C3)C1)C2)NC(=O)C12CC3CC(CC(C3)C1)C2 (configuration not stated)
inactive: [1] 6.45% | [2] 11% | [3] -27.4% | [4] 7.85% | [5] -11.8% | [6] 14.3%

COC(=O)C(=O)c1cc(C)n(C)c(=O)c1CN1C(=O)c2ccccc2C1=O
inactive: [1] -14.2% | [2] 14.8% | [3] 13.8% | [4] -18.9% | [5] -11.8% | [6] -12.8%

CC(S)c1ccccc1 (configuration not stated)
inactive: [1] 6.4% | [2] -0.55% | [3] 13.2% | [4] 11.9% | [5] 25.7% | [6] 14.4%

CCC(CC(C)C)C(=O)OCCBr (configuration not stated)
inactive: [1] 17.9% | [2] 15.2% | [3] 20.6% | [4] -12.8% | [5] 45.5% | [6] 14.4%

CCCCNS(=O)(=O)c1ccccc1
inactive: [1] 7.95% | [2] -18.1% | [3] -59.6% | [4] 9.65% | [5] 1.6% | [6] 20.4%

Cc1cc(S(=O)(=O)Nc2nc3ccccc3[nH]2)c(S)cc1Cl
inactive: [1] 19.9% | [2] 13.2% | [3] 23.9% | [4] 23.4% | [5] 5.55% | [6] 40.6%

O=C(CCCc1ccccc1)OCC(=O)c1ccc(-c2ccccc2)cc1
inactive: [1] 19.4% | [2] 6.45% | [3] 11.2% | [4] 3.45% | [5] 12.8% | [6] 14.6%

CCC(=O)N1CCN(C(=O)CC)c2ccccc21
inactive: [1] -3% | [2] -5.8% | [3] -0.25% | [4] -5.25% | [5] 0.75% | [6] 6.65%

Nc1ncnc(N)c1NC(=O)CCCCc1ccccc1
inactive: [1] 4.25% | [2] -12.2% | [3] -13.2% | [4] 4.8% | [5] 1.4% | [6] -5.9%

ClC12CCC(Cl)(CC1)CC2
inactive: [1] 10.5% | [2] 0.65% | [3] -3.95% | [4] -50.6% | [5] -10.7% | [6] -7.95%

O=C1/C(=C/c2ccccc2)N=C(c2ccccc2)N1n1c(-c2ccccc2)nc2ccccc2c1=O
inactive: [1] 7.5% | [2] 0.35% | [3] 24.4% | [4] 17.8% | [5] -4.05% | [6] 21.8%

O=C1CCCNn2c(nc3ncccc3c2=O)N1
inactive: [1] 17.3% | [2] 37% | [3] 9% | [4] -20.6% | [5] 10.1% | [6] -41.1%

CCN(CC)CC(O)c1ccc2c(ccc3ccccc32)c1 (configuration not stated)
inactive: [1] 12.5% | [2] -5% | [3] 9.2% | [4] -32% | [5] -3.45% | [6] 12%

CCOC(=O)c1cc2c(nc1C)-c1cc(Cl)ccc1OC2OCc1ccccc1 (configuration not stated)
inactive: [1] -1.65% | [2] -3% | [3] -21.6% | [4] -3.55% | [5] -12.2% | [6] 4.3%

CCOC(=O)c1[nH]c2ccsc2c1C[N+]1(C)CCCCC1
inactive: [1] 38.1% | [2] 5.8% | [3] 36.9% | [4] -3.7% | [5] -0.85% | [6] 16.3%

CN(CCCN)CCCN
inactive: [1] -41.4% | [2] -11.2% | [3] -32.6% | [4] -55.6% | [5] -28.6% | [6] -21.7%

NC(Cc1cccc([N+](=O)[O-])c1)C(=O)O (configuration not stated)
inactive: [1] -57.8% | [2] -29.5% | [3] -35.2% | [4] -48.3% | [5] 13.3% | [6] -3.8%

CCC1(C)OC(C)CC(C)(C)O1 (configuration not stated)
inactive: [1] 0.65% | [2] -22.9% | [3] -25.4% | [4] -0.25% | [5] -12.6% | [6] 0%

CCOC(=O)N1CCCCC1
inactive: [1] -3.1% | [2] 5% | [3] 3.05% | [4] -16.1% | [5] -3.3% | [6] 5.95%

CCCN(CCC)S(=O)(=O)c1ccc(NC(=O)Oc2ccc([N+](=O)[O-])cc2)cc1
inactive: [1] 42.5% | [2] 18.1% | [3] 33.5% | [4] 29.9% | [5] 5.85% | [6] 34.4%

COCCCN1COCC(COc2ccc(Cl)cc2)OC1 (configuration not stated)
inactive: [1] -17.9% | [2] -35% | [3] -32.2% | [4] -23.2% | [5] -36.6% | [6] -27.9%

CCCCCCCCCCCCCCCC(=O)O (tested in a mixture with another compound)
inactive: [1] 7.65% | [2] -1.5% | [3] -18.2% | [4] 33.8% | [5] 12.1% | [6] -11.4%

Cc1n[nH]c2ccccc2c1=O
inactive: [1] -4.85% | [2] -17.9% | [3] -21.6% | [4] -18.1% | [5] -23.6% | [6] -9.95%

COc1c(O)c2c(=O)cc3c4c5c(cc(=O)c6c(O)c(OC)c(CC(C)O)c(c(c1CC(C)O)c24)c65)OCO3 (configuration not stated)
active: [1] 74.5% | [2] 97.8% | [3] 76.3% | [6] 70.5%
inactive: [4] 37.5% | [5] 5.55%

C1=Nc2ccccc2/C1=C/C=C/c1ccccc1
inactive: [1] 24.6% | [2] 31.6% | [3] 28.3% | [4] 10.2% | [5] 41.5% | [6] 21.8%

CCOP(=O)(CCCCCCP(=O)(OCC)OCC)OCC
inactive: [1] 30.4% | [2] 18.4% | [3] -0.2% | [4] -31.1% | [5] 8.45% | [6] 32.9%

CC(=O)Oc1cc(C=O)ccc1O
inactive: [1] 0.75% | [2] 6.7% | [3] -3.3% | [4] 1.65% | [5] -7.25% | [6] -7.6%

CCOc1ccc(NC(=O)C(C)O)cc1 (configuration not stated)
inactive: [1] -29.9% | [2] -14.4% | [3] -20.2% | [4] 6.1% | [5] -3.65% | [6] -14.3%

c1ccc(-c2coc(-c3ccccc3)c2)cc1
inactive: [1] -16.2% | [2] -11.8% | [3] -17.6% | [4] -12.2% | [5] -9.35% | [6] -1.9%

CCOP(=O)(OCC)C(Cc1ccc(OC)c(OC)c1)N=C(c1ccccc1)c1ccccc1 (configuration not stated)
inactive: [1] 4.8% | [2] -5.7% | [3] -12.2% | [4] -13.3% | [5] -7.55% | [6] -7.9%
